Activity calls are given as the source filed them. Rule for the calls: active = hit-call score of the fitted dose curve at least 0.9, where 1 is the maximum; inactive = score below 0.9.

Usually AC50 stands for the concentration at which the activity in the assay is half-maximal.

What all share (conditions): mRNA level, 48 h; actives raise or lower the signal
Read-out in assay [1]: JUN Transcription Factor, JUN (gene 3725)
The assay can be described thus: LTEA_HepaRG_JUN: Life Technologies and Expression Analysis (LTEA) Assay for JUN Transcription Factor using HepaRG (AID 2283513). The gist of the method:
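Read-out is JUN transcript level by TaqMan qRT-PCR, normalized to ACTB, GAPDH and POLR2A, after 48 h chemical treatment of HepaRG cells. Concentration-response spanned eight half-log points up to 100 uM in 0.5% DMSO.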

Read-out in assay [2]: Lipase C (LIPC), LIPC (gene 3990)
Kind of assay: LTEA_HepaRG_LIPC: Life Technologies and Expression Analysis (LTEA) Assay for Lipase C (LIPC) using HepaRG (AID 2283514). The method, boiled down:
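HepaRG, 48 h exposure, 8-pt half-log series from 100 uM in 0.5% DMSO, duplicates. Readout: LIPC mRNA by Fluidigm qRT-PCR, housekeeping-normalized (ACTB/GAPDH/POLR2A). Gain or loss fitted bidirectionally against DMSO baseline.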

Read-out in assay [3]: Lipoprotein lipase (LPL), LPL (gene 4023)
The assay can be described thus: LTEA_HepaRG_LPL: Life Technologies and Expression Analysis (LTEA) Assay for Lipoprotein lipase (LPL) using HepaRG (AID 2283515). The gist of the method: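 HepaRG, 48 h exposure, 8-pt half-log dilutions from 100 uM, 0.5% DMSO vehicle, duplicates; qRT-PCR (Fluidigm array) of LPL mRNA vs housekeeping genes; bidirectional curve fit relative to DMSO baseline.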

Read-out in assay [4]: MicroRNA 122 (MIR122), gene 406906
Kind of assay: LTEA_HepaRG_MIR122: Life Technologies and Expression Analysis (LTEA) Assay for MicroRNA 122 (MIR122) using HepaRG (AID 2283516). Note: the transcript read is the microRNA miR-122. The gist of the method: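 Human liver HepaRG cultures receive test chemicals for 48 h at eight half-log concentrations from 100 uM. Expression is quantified by qRT-PCR with ACTB/GAPDH/POLR2A normalization and fitted bidirectionally against 0.5% DMSO.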

Read-out in assay [5]: MYC, MYC (gene 4609)
Kind of assay: LTEA_HepaRG_MYC: Life Technologies and Expression Analysis (LTEA) Assay for MYC using HepaRG (AID 2283518). The method, boiled down: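 Expression changes were scored by TaqMan qRT-PCR with ACTB, GAPDH and POLR2A normalization. Cultures in serum-free induction medium received duplicate 8-point concentration series, highest 100 uM, for 48 h; DMSO (0.5%) served as baseline.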

Read-out in assay [6]: matrix metalloproteinase-3 (MMP3), MMP3 (gene 4314)
Kind of assay: LTEA_HepaRG_MMP3: Life Technologies and Expression Analysis (LTEA) Assay for matrix metalloproteinase-3 (MMP3) using HepaRG (AID 2283519). The gist of the method:
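qRT-PCR read-out of MMP3 mRNA (normalised to three housekeeping genes) in HepaRG liver cells after 48 h chemical exposure; 8-point half-log series, top 100 uM, 0.5% DMSO vehicle. Bidirectional curve fitting against DMSO baseline.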

Read-out in assay [7]: Paternally Expressed 10 (PEG10), PEG10 (gene 23089)
The assay can be described thus: LTEA_HepaRG_PEG10: Life Technologies and Expression Analysis (LTEA) Assay for Paternally Expressed 10 (PEG10) using HepaRG (AID 2283520).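 For AC50: differentiated HepaRG human liver cells in serum-free induction medium with 0.5% DMSO; PEG10 transcript by qRT-PCR normalised to ACTB GAPDH and POLR2A.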 The method, boiled down:
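Human HepaRG cultures are dosed for 48 h across an eight-point half-log series starting at 100 uM, with 0.5% DMSO as vehicle and baseline. Gain or loss of PEG10 transcript is measured by qRT-PCR and fitted in both directions.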

Read-out in assay [8]: Protein phosphatase 2A (PPP2R4), PTPA (gene 5524)
The assay can be described thus: LTEA_HepaRG_PPP2R4: Life Technologies and Expression Analysis (LTEA) Assay for Protein phosphatase 2A (PPP2R4) using HepaRG (AID 2283522). The method, boiled down: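 Cells were plated, cultured 48 h, switched to serum-free induction medium, then dosed for 48 h (8 points, max 100 uM, 0.5% DMSO). RNA was isolated and PPP2R4 expression measured by TaqMan qRT-PCR.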

Read-out in assay [9]: solute carrier (SLC22A1), SLC22A1 (gene 6580)
The assay can be described thus: LTEA_HepaRG_SLC22A1: Life Technologies and Expression Analysis (LTEA) Assay for solute carrier (SLC22A1) using HepaRG (AID 2283524). The method, boiled down:
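qRT-PCR readout (TaqMan, Fluidigm arrays) of SLC22A1 transcript, normalized to three housekeeping genes; bidirectional curve fit relative to 0.5% DMSO vehicle. Differentiated human HepaRG cells, 48 h chemical exposure, top concentration 100 uM, half-log steps, eight points.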

Read-out in assay [10]: Pyruvate Dehydrogenase Kinase 4 (PDK4), PDK4 (gene 5166)
The assay can be described thus: LTEA_HepaRG_PDK4: Life Technologies and Expression Analysis (LTEA) Assay for Pyruvate Dehydrogenase Kinase 4 (PDK4) using HepaRG (AID 2283525). The gist of the method:
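HepaRG (human liver line), 48 h chemical exposure, 8-pt half-log CRC top 100 uM, 0.5% DMSO vehicle, duplicates. Readout: TaqMan qRT-PCR of PDK4 mRNA, housekeeping-normalized; gain/loss fit relative to DMSO baseline.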

Read-out in assay [11]: NAD(P)H dehydrogenase [quinone] 1 (NQO1), NQO1 (gene 1728)
Kind of assay: LTEA_HepaRG_NQO1: Life Technologies and Expression Analysis (LTEA) Assay for NAD(P)H dehydrogenase [quinone] 1 (NQO1) using HepaRG (AID 2283526). The gist of the method: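 Transcript induction or suppression is quantified by qRT-PCR in human HepaRG liver cells dosed for 48 hours. Eight half-log concentrations topping at 100 uM are used, with 0.5% DMSO as vehicle and baseline.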

Read-out in assay [12]: Nuclear factor erythroid 2-related factor 2 (Homo sapiens) (UniProt Q16236)
Kind of assay: LTEA_HepaRG_NFE2L2: Life Technologies and Expression Analysis (LTEA) Assay for Nuclear factor erythroid 2-related factor 2 (NFE2L2) Transcription Factor using HepaRG (AID 2283527). The method, boiled down:
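HepaRG, 48 h dosing, 8-pt half-log series from 100 uM in 0.5% DMSO, duplicates. Read-out: NFE2L2 mRNA by qRT-PCR (ACTB/GAPDH/POLR2A normalization). Bidirectional curve fit vs DMSO baseline.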

Read-out in assay [13]: succinate dehydrogenase complex iron sulfur subunit B (SDHB), SDHB (gene 6390)
The assay can be described thus: LTEA_HepaRG_SDHB: Life Technologies and Expression Analysis (LTEA) Assay for succinate dehydrogenase complex iron sulfur subunit B (SDHB) using HepaRG (AID 2283528). The method, boiled down: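 SDHB transcript level read by TaqMan qRT-PCR, housekeeping-normalised (ACTB, GAPDH, POLR2A), after 48 h chemical treatment of plated HepaRG cells; eight concentrations top 100 uM, half-log steps, 0.5% DMSO, duplicates; fitted both directions against DMSO.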

Read-out in assay [14]: Signal transducer and activator of transcription 3 (Homo sapiens) (UniProt P40763)
Kind of assay: LTEA_HepaRG_STAT3: Life Technologies and Expression Analysis (LTEA) Assay for Signal transducer and activator of transcription (STAT3) using HepaRG (AID 2283529). The method, boiled down: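 HepaRG, 48 h exposure, 8-pt half-log series (top 100 uM), 0.5% DMSO vehicle, duplicates. Readout: STAT3 transcript by Fluidigm qRT-PCR, housekeeping-normalized; bidirectional fit vs DMSO baseline.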

Read-out in assay [15]: sulfotransferase 2A1 (SULT2A1), SULT2A1 (gene 6822)
Kind of assay: LTEA_HepaRG_SULT2A1: Life Technologies and Expression Analysis (LTEA) Assay for sulfotransferase 2A1 (SULT2A1) using HepaRG (AID 2283531). The method, boiled down:
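Gene-expression endpoint in a human liver cell line: SULT2A1 mRNA change after 48 h chemical treatment, curves fitted in both directions relative to 0.5% DMSO vehicle. Concentrations spanned eight half-log steps from 100 uM.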

Read-out in assay [16]: Transforming Growth Factor (TGFA), TGFA (gene 7039)
The assay can be described thus: LTEA_HepaRG_TGFA: Life Technologies and Expression Analysis (LTEA) Assay for Transforming Growth Factor (TGFA) using HepaRG (AID 2283532). The gist of the method:
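qRT-PCR read-out of TGFA transcript, normalized to three housekeeping genes, fitted bidirectionally against 0.5% DMSO baseline. Human HepaRG cultures received chemicals for 48 h at eight half-log concentrations, top 100 uM.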

Read-out in assay [17]: matrix metalloproteinase-10 (MMP10), MMP10 (gene 4319)
Kind of assay: LTEA_HepaRG_MMP10: Life Technologies and Expression Analysis (LTEA) Assay for matrix metalloproteinase-10 (MMP10) using HepaRG (AID 2283517). The gist of the method: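 Transcript levels come from Fluidigm qRT-PCR normalized to three housekeeping genes, with curves fitted bidirectionally against 0.5% DMSO. Human HepaRG cells were dosed for 48 hours at concentrations up to 100 uM.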

Read-out in assay [18]: Nuclear factor NF-kappa-B p105 subunit (Homo sapiens) (UniProt P19838)
The assay can be described thus: LTEA_HepaRG_NFKB1: Life Technologies and Expression Analysis (LTEA) Assay for Nuclear Factor Kappa B Subunit 1 (NFKB1) using HepaRG (AID 2283521).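 Note: differentiated human HepaRG liver cells in serum-free induction medium.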 The gist of the method:
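NFKB1 transcript was measured by TaqMan qRT-PCR on Fluidigm arrays, normalised to three housekeeping genes and fitted in both directions against 0.5% DMSO. HepaRG cells were dosed in duplicate for 48 h in serum-free induction medium, eight half-log steps from 100 uM.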

Read-out in assay [19]: solute carrier (SLCO1B1), SLCO1B1 (gene 10599)
The assay can be described thus: LTEA_HepaRG_SLCO1B1: Life Technologies and Expression Analysis (LTEA) Assay for solute carrier (SLCO1B1) using HepaRG (AID 2283530). The method, boiled down: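 Human HepaRG cultures treated for 48 h with an eight-concentration half-log series topping at 100 uM; SLCO1B1 measured by qRT-PCR and fitted bidirectionally relative to DMSO.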

Sequence of Signal transducer and activator of transcription 3 (Homo sapiens) (P40763 whole entry, looked up): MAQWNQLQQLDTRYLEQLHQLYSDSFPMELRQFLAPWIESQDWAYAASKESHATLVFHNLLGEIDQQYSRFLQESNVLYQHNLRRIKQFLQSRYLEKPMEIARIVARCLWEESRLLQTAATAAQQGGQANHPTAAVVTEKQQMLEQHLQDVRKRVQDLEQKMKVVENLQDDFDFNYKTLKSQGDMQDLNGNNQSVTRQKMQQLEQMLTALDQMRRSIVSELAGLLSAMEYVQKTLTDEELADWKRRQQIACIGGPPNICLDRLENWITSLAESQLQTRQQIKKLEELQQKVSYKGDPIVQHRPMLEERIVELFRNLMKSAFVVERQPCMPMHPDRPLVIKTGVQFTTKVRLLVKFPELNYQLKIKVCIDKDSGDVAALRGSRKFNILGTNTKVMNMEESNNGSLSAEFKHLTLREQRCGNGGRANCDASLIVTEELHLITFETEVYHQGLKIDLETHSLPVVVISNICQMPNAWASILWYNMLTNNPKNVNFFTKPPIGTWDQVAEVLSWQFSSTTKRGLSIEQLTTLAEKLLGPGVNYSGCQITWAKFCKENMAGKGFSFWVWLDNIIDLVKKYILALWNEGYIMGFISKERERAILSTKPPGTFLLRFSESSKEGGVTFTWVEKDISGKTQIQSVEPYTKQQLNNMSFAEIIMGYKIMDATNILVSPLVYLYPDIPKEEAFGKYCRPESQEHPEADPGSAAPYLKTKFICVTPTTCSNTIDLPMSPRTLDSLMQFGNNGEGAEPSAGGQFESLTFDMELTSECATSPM
Sequence of Nuclear factor NF-kappa-B p105 subunit (Homo sapiens) (P19838 whole entry, looked up): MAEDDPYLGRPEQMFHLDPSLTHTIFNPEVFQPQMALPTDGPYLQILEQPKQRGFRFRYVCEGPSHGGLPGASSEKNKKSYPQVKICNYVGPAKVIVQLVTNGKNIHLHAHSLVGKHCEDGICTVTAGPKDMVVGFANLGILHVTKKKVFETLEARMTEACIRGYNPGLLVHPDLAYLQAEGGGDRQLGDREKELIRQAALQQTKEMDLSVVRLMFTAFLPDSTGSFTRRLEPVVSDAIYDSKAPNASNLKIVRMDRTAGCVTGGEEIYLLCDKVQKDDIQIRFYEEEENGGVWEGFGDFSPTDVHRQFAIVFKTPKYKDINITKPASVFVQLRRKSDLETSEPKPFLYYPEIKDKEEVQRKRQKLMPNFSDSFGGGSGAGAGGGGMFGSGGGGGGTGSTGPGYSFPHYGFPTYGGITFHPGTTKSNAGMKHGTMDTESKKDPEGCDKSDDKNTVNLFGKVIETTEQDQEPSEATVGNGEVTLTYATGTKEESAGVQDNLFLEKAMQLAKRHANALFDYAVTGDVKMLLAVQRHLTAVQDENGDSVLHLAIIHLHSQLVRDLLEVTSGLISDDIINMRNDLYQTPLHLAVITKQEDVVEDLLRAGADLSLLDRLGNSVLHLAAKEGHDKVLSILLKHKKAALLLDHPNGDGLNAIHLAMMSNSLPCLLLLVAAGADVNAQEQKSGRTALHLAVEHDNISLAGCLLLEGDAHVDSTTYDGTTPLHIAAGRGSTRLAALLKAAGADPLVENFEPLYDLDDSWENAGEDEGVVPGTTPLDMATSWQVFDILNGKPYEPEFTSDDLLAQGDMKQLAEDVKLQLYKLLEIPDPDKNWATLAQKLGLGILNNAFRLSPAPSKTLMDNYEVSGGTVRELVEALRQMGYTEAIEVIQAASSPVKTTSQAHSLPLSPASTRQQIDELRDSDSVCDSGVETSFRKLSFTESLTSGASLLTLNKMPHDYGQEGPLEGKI
Sequence of Nuclear factor erythroid 2-related factor 2 (Homo sapiens) (Q16236 whole entry, looked up): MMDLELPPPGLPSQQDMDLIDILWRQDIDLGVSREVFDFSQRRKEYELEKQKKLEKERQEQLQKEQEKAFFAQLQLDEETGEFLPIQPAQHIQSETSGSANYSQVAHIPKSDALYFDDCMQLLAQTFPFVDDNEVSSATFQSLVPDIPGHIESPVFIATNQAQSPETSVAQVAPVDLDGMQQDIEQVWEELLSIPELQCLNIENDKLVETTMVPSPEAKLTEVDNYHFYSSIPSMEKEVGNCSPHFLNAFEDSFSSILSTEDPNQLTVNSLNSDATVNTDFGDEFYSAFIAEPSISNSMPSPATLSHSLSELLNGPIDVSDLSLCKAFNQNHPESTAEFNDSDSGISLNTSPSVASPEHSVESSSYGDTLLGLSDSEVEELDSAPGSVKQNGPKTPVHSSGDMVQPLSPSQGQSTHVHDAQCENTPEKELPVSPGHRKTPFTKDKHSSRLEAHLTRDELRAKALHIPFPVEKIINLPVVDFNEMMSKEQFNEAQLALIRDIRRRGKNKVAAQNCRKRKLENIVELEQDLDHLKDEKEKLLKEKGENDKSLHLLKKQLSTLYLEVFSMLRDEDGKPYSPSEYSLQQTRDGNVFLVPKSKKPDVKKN

Turning to `Cc1ccc([N+](=O)[O-])cc1`, the outcome in assay [1], in [2], in assay [3], in [4], in [5] and in [6] was inactive. Besides, the compound was called inactive in assay [8], in [9], in assay [10], in assay [11], in assay [12] and in assay [13]. The compound was classed as inactive in [14], in assay [15] and in assay [16]. Besides, the AC50 in assay [7] was 11.3 µM (active).
In the case of `c1ccc2c(c1)oc1ccccc12`, the compound was called inactive in [1], in [2], in [4], in assay [17], in assay [5] and in assay [6]. The compound was called inactive in assay [7], in assay [18], in [8], in assay [9], in assay [10] and in assay [11]. The compound was classed as inactive in assay [12], in [13], in assay [14], in assay [19], in assay [15] and in [16].
Take `Oc1ccccc1Cl`: the result in assay [1], in [2], in assay [4], in assay [17], in assay [5] and in assay [6] was inactive. Moreover, the result in assay [7], in assay [18], in assay [8], in assay [10], in [11] and in assay [12] was inactive. Also, the call in [13], in assay [14], in assay [19], in [15] and in [16] was inactive.
For `Clc1ccc(C(c2ccc(Cl)cc2)C(Cl)(Cl)Cl)cc1`, the compound was classed as inactive in assay [1], in assay [4], in assay [5], in [6], in assay [7] and in assay [18]. Besides, the outcome in assay [8], in [10], in [11], in assay [12], in assay [14] and in assay [19] was inactive. Further, the call in [15] and in [16] was inactive. The AC50 is 84.5 µM (active) in assay [2], 50 µM (active) in assay [3] and 17 µM (active) in [13].

The values are drawn from PubChem BioAssay (EPA / NIEHS).
